Results filed as inconclusive are left out. Calls of active or inactive are those of the source. Calls follow the shape of the dose curve; as a rule, active = well fitted inhibition curve with a large enough effect; inconclusive = small, poorly fitted or top-dose-only effect; inactive = flat fitted curve, though single readings scatter.
Experiments:
Assay in all cases: qHTS profiling for inhibitors of Plasmodium falciparum proliferation (AID 504749); also: nearly all actives have a fitted effect of over 60% in size
Conditions in all cases: P. falciparum in erythrocytes, SYBR Green DNA, 72 h; series mostly up to 28.7 µM
[1] = test system: ATS95
Procedure, shortened: (§1)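 Parasite proliferation within erythrocytes, 72 h exposure. Endpoint: SYBR Green I fluorescence after overnight lysis at room temperature. Controls: 0.29 uM artemisinin, DMSO.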

[2] = test system: C2A
Procedure, shortened: as §1

[3] = test system: CP185
Procedure, shortened: as §1

[4] = test system: CP237
Procedure, shortened: as §1

[5] = test system: CP238
Procedure, shortened: as §1

[6] = test system: CP262
Procedure, shortened: as §1

[7] = test system: CP265
Procedure, shortened: as §1

[8] = test system: CP268
Procedure, shortened: as §1

[9] = test system: CP269
Procedure, shortened: as §1

[10] = test system: CP286
Procedure, shortened: as §1

[11] = test system: CP305
Procedure, shortened: as §1

[12] = test system: CP325
Procedure, shortened: as §1

[13] = test system: CP335
Procedure, shortened: as §1

[14] = test system: DIV30
Procedure, shortened: as §1

[15] = test system: Dd2
Procedure, shortened: as §1

[16] = test system: ECU
Procedure, shortened: as §1

[17] = test system: HB3
Procedure, shortened: as §1

[18] = test system: P93_24
Procedure, shortened: as §1

[19] = test system: PAD
Procedure, shortened: as §1

[20] = test system: TAB109
Procedure, shortened: as §1

Measured: Potency

CCN1C[C@]2(COC)[C@H](O)C[C@H](OC)[C@]34C1C([C@H](OC)[C@H]23)[C@]1(OC(C)=O)C2[C@@H](OC(=O)c3ccccc3)C(O)(C[C@H]24)[C@@H](OC)[C@@H]1O
inactive: [1] | [2] | [3] | [4] | [5] | [6] | [7] | [8] | [9] | [10] | [11] | [12] | [13] | [14] | [15] | [16] | [17] | [18] | [19] | [20]

From PubChem BioAssay (NCATS)
